Calls of active or inactive are those of the source.

Assay [1] is described as follows: optical density shifts of acrAB sulA E. coli – strain DRC41, OD650, 48 h, E. coli filamentation inducer project, primary screen (AID 1152).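 Also: E. coli MC1000 strain DRC41 lacking acrAB efflux pump and sulA.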 The conditions noted are these: higher = more signal, called active from +8 up or from −8 down.
Assay [2] in a line: probe aLefty1 binding on compound microarray – biochemical, small-molecule microarray, 635/667 nm fluorescence, primary screen (AID 1153).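 Also: score merges spot fluorescence with signal-to-noise ratio from the scanned slide images.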 Conditions: higher = more signal.
A short description of assay [3]: plasmodial surface anion channel blockers, osmotic lysis – cell-based, P. falciparum Indochina, OD700, 1 h, primary screen (AID 1154). Conditions: P. falciparum Indochina infected RBC osmotic lysis, higher = more signal, called active from +8 up or from −8 down.
A short description of assay [4]: plasmodial surface anion channel blockers, osmotic lysis – cell-based, P. falciparum Indochina, OD700, 2 h, primary screen (AID 1155).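 Also: lysis reports solute entry through the parasite surface anion channel PSAC.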 The conditions noted are these: P. falciparum Indochina infected erythrocytes, higher = more signal, called active from +8 up or from −8 down.
Assay [5] in a line: changes in parasitized red cell lysis, either direction – P. falciparum Indochina, OD700, 3 h, PSAC antagonist project, primary screen (AID 1156). The conditions noted are these: P. falciparum-infected erythrocytes, osmotic lysis, higher = more signal, called active from +8 up or from −8 down.
Assay [6] is described as follows: plasmodial surface anion channel blockers, osmotic lysis – cell-based, P. falciparum Indochina, OD700, 18 h, primary screen (AID 1157). The conditions noted are these: P. falciparum Indochina infected erythrocytes, osmotic lysis OD700, 18 h; higher = more signal, called active from +8 up or from −8 down.
Assay [7] in a line: S6 kinase pathway phospho-S6 level changes – cell-based, A549, cytoblot, luminescence, serum-stimulated, primary screen (AID 1158).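 Also: serum-stimulated A549 lung adenocarcinoma cells; signal is phosphorylated S6 detected by cytoblot immunostaining with HRP secondary.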 Conditions: 5 h, higher = more signal.
Assay [8] deals with NADPH oxidase 2 (Homo sapiens) (UniProt P04839). Put plainly: compounds shifting NOX2 Amplex Red fluorescence – cell-based, HEK293-NOX2, PMA-stimulated, NOX inhibitor project, primary screen (AID 1159). Also: test concentration not given here. The conditions noted are these: 45 min, higher = more signal, called active from +8 up or from −8 down.
NADPH oxidase 2 (Homo sapiens), sequence (P04839 whole entry, looked up): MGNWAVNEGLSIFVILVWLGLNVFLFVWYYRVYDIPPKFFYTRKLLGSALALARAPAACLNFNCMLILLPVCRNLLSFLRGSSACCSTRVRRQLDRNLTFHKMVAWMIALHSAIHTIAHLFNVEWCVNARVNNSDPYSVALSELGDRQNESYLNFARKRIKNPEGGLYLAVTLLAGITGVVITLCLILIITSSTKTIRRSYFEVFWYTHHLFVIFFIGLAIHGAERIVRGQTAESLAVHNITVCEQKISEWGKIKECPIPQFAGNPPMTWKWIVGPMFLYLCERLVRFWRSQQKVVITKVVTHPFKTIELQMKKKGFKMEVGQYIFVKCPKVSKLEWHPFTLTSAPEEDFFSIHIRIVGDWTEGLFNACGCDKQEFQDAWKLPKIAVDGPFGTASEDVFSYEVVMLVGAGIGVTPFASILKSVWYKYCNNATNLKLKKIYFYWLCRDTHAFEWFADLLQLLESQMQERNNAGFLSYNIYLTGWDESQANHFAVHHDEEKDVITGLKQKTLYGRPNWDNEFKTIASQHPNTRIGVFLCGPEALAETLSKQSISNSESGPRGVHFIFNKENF
Assay [9] addresses NADPH oxidase 4 (Homo sapiens) (UniProt Q9NPH5). Put plainly: compounds shifting NOX4 Amplex Red fluorescence – cell-based, HEK293-NOX4, tetracycline-induced, NOX inhibitor project, primary screen (AID 1160). Conditions: HEK293-NOX4, Amplex Red H2O2 fluorescence, 45 min; higher = more signal, called active from +8 up or from −8 down.
Assay [10] addresses NADPH oxidase 5 (Homo sapiens) (UniProt Q96PH1). Put plainly: compounds shifting NOX5 Amplex Red fluorescence – cell-based, HEK293-NOX5, NOX inhibitor project, primary screen (AID 1161). The conditions noted are these: HEK293-NOX5, ionomycin, 45 min, higher = more signal.
Assay [11] can be described thus: compound effects on lung adenocarcinoma cell viability – A549, calcein-AM fluorescence, 48 h, basal, profiling panel (AID 1162). Also: test concentration not given here. Conditions: higher = more signal.
Assay [12] in a line: compound effects on differentiated 3T3-L1 adipocyte viability – cell-based, 3T3-L1 adipocytes, calcein-AM fluorescence, 48 h, basal, profiling panel (AID 1163). Also: test concentration not given here. Conditions: 3T3-L1 adipocytes viability, higher = more signal.
Assay [13] can be described thus: compound effects on hepatocellular carcinoma cell viability – HepG2, calcein-AM fluorescence, 48 h, basal, profiling panel (AID 1164). Also: test concentration not given here. Conditions: higher = more signal.
A short description of assay [14]: compound effects on multiple myeloma cell viability – MM1S, calcein-AM fluorescence, 48 h, basal, profiling panel (AID 1165). Also: test concentration not given here. Conditions: higher = more signal.
Assay [15] can be described thus: calcein-AM signal in unstimulated myeloma cells – cell-based, calcein-AM fluorescence, 48 h, PK04 Diversity Set, profiling panel (AID 1166).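 Also: cells grown under basal conditions without added stimulus; test concentration not given here.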 Conditions: RPMI8226 myeloma viability, higher = more signal.
A short description of assay [16]: JC-1 mitochondrial signal, unstimulated HepG2 cells – cell-based, JC-1 fluorescence, 24 h, 100 nL compound, profiling panel (AID 1167). Also: test concentration not given here. Conditions: HepG2 mitochondrial potential, higher = more signal.
A short description of assay [17]: JC-1 mitochondrial signal, unstimulated adipocytes – cell-based, JC-1 fluorescence, 3T3-L1 adipocytes, 24 h, 100 nL compound, profiling panel (AID 1168). Also: test concentration not given here. The conditions noted are these: JC-1 mitochondrial fluorescence, higher = more signal, called active from +8 up or from −8 down.
Assay [18] in a line: JC-1 mitochondrial signal, unstimulated myeloma cells – cell-based, JC-1 fluorescence, RPMI8226, 24 h, 100 nL compound, profiling panel (AID 1169). Also: test concentration not given here. The conditions noted are these: JC-1 mitochondrial potential fluorescence, higher = more signal.
Assay [19] can be described thus: JC-1 mitochondrial signal, unstimulated MM1S myeloma – cell-based, JC-1 fluorescence, 24 h, 100 nL compound, profiling panel (AID 1170). Also: test concentration not given here. The conditions noted are these: MM1S mitochondrial potential, higher = more signal.
Assay [20] in a line: resazurin metabolic signal in A549 cells – cell-based, resazurin fluorescence, 24 h, PK04 Diversity Set, profiling panel (AID 1171). Also: test concentration not given here. Conditions: A549 viability, higher = more signal, called active from +8 up or from −8 down.

NADPH oxidase 4 (Homo sapiens), sequence (Q9NPH5 whole entry, looked up): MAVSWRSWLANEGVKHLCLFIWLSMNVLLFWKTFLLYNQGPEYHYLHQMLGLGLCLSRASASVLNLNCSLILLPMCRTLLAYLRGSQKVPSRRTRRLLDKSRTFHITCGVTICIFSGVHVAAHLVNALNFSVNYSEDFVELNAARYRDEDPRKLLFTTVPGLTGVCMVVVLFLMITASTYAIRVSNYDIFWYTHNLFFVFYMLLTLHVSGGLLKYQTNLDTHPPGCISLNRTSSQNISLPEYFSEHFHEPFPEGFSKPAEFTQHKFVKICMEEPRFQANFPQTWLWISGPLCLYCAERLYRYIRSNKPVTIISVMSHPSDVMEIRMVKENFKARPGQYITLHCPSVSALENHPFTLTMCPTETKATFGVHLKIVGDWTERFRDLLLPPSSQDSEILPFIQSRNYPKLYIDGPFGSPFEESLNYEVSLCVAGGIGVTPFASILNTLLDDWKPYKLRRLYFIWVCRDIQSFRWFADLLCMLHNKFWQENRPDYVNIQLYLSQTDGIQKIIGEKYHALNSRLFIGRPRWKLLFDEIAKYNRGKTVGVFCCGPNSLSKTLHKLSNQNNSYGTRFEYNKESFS
NADPH oxidase 5 (Homo sapiens), sequence (Q96PH1 whole entry, looked up): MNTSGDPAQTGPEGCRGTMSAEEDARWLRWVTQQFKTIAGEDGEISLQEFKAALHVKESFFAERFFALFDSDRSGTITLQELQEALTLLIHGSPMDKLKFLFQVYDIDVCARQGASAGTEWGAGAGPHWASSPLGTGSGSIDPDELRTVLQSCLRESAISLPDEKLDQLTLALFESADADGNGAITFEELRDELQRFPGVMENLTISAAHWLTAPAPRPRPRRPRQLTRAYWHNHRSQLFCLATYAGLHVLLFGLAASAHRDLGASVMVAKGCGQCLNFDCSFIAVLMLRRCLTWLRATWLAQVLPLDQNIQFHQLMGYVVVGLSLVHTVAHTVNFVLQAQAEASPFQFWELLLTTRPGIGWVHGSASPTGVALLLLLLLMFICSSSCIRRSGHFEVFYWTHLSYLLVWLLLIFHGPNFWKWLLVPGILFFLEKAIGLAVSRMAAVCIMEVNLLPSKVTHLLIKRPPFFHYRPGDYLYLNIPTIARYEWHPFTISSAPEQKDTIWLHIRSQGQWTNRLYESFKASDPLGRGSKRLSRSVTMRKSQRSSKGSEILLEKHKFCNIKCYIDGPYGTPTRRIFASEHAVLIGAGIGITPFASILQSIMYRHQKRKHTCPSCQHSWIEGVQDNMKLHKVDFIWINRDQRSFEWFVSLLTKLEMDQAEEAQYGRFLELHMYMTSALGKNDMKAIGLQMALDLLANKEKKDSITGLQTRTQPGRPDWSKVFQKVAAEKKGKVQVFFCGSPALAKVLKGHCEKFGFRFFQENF

`COc1ccc(O[C@H]2C=C[C@@H](c3ccccc3)O[C@@H]2COC(=O)CCC(C)=NOC(C)CN2CCCc3nc(C)c(C)cc32)cc1` (stereo not given in full): the z-score is -0.343 (inactive) in [1]; 8.59 (active) in assay [3]; 0.812 (inactive) in [4]; 0.54 (inactive) in [5]; 0.563 (inactive) in assay [6]; -0.314 in [7]. Also, the z-score in assay [8] was -2.38 (inactive); in [9] it was -0.643 (inactive); in assay [10], -1.35; in assay [11], 1.12; in [12], 0.0929; in assay [13], 0.919. In addition, the z-score in assay [14] was -1.2; in assay [15], -0.63; in assay [16] it was 1.54; in assay [17], -0.0369 (inactive); in [18], -0.455; in assay [19] it was -1.18. Besides, in [20], the z-score is 1.21 (inactive). Also, in [2], the composite z-score worked out at 0.0004.
Consider `COc1cccc([C@H]2Oc3ccc(OC)cc3C(=NO[C@@H](C)c3cn([C@H](CO)Cc4ccccc4)nn3)[C@@H]2O)c1`, for which the z-score was -2.4 (inactive) in assay [1]; 2.52 (inactive) in assay [3]; 0.41 (inactive) in [4]; 1.19 (inactive) in assay [5]; 0.611 (inactive) in assay [6]; -0.15 in assay [7]. Besides, the z-score is -0.0734 (inactive) in assay [8]; -0.424 (inactive) in [9]; -0.327 in [10]; -0.53 in assay [11]; 1.3 in assay [12]; -0.55 in assay [13]. Also, the z-score in assay [14] is 0.738; in assay [15] it was -0.631; in [16] it was -1.22; in assay [17], -1.1 (inactive); in assay [18] it was -0.722; in assay [19] it was 0.339. The z-score in assay [20] is -0.819 (inactive). In assay [2], this compound came in with a composite z-score of -0.147.
For the compound `CCOC(=O)NN=C1C[C@@H](O)[C@@H](O)[C@@H]2[C@@H]3C(=O)N(C(C)(C)C)C(=O)[C@@H]3CC[C@H]12`, the z-score in assay [1] is 1.04 (inactive); in assay [3] it was 0.521 (inactive); in assay [4], 0.16 (inactive); in assay [5], 0.786 (inactive); in assay [6], 0.18 (inactive); in [7], 0.698. Also, the z-score was -1.89 (inactive) in assay [8]; 0.644 (inactive) in assay [9]; 0.0282 in assay [10]; 0.338 in assay [11]; -0.666 in assay [12]; 1.34 in assay [13]. The z-score in assay [14] was 0.469; in [15], 0.541; in [16], 0.361; in assay [17], 0.314 (inactive); in [18] it was -0.252; in assay [19], -1.59. In addition, the z-score in [20] is -0.974 (inactive). The compound also yielded a composite z-score in assay [2] of 0.0701.
Regarding `CCOC(=O)[C@H](CC(C)C)NC(=O)CCC1CC(OC(=O)NCc2ccc3c(c2)OCO3)CC2(CCCC(COC(=O)NCC3CCCCC3)O2)O1` (stereo not given in full), the z-score in [1] was 0.192 (inactive); in assay [3] it was 1.35 (inactive); in assay [4] it was 0.0043 (inactive); in [5], -0.116 (inactive); in assay [6] it was -0.0704 (inactive); in assay [7], 0.542. The z-score in assay [8] is -0.541 (inactive); in assay [9], 0.563 (inactive); in assay [10] it was 0.61; in [11], 1.2; in assay [12] it was -0.721; in assay [13], -0.991. The z-score in assay [14] is -1.2; in assay [15], 0.599; in assay [16] it was 0.498; in assay [17], 0.368 (inactive); in [18] it was -0.247; in [19] it was -0.972. Also, the z-score in assay [20] was 1.26 (inactive). The same compound yielded a composite z-score in [2] of 0.237.
Take `O=C1C=C[C@@H](O)[C@@H]2[C@@H]3C(=O)N(C[C@@H]4CCCO4)C(=O)[C@@H]3CC[C@@H]12`: the z-score in [1] was 0.0413 (inactive); in [3] it was 1.08 (inactive); in assay [4] it was 0.979 (inactive); in assay [5], -0.0029 (inactive); in assay [6] it was 0.281 (inactive); in assay [7] it was -0.382. For the same compound, the z-score in assay [8] is 1.71 (inactive); in assay [9] it was -0.0876 (inactive); in [10], 0.283; in [11], -0.663; in assay [12] it was 0.316; in assay [13], 0.324. Besides, the z-score in assay [14] is -0.121; in assay [15] it was 0.757; in [16] it was 1.09; in [17], 0.0236 (inactive); in assay [18], -0.643; in [19], 0.744. The z-score in assay [20] was -0.379 (inactive). In [2], the composite z-score came out at 0.0313.
On to `CCOC(=O)[C@H](CC(C)C)NC(=O)CCC1CC(OC(=O)NCCc2ccc(F)cc2)CC2(CCCC(COC(=O)NCC3CCCCC3)O2)O1` (stereo not given in full), for which the z-score was -1.12 (inactive) in assay [1]; 2.04 (inactive) in assay [3]; 0.132 (inactive) in assay [4]; 0.107 (inactive) in assay [5]; -0.341 (inactive) in [6]; 0.673 in [7]. Besides, the z-score in [8] was -0.202 (inactive); in assay [9], 0.728 (inactive); in assay [10], 0.123; in assay [11], -0.656; in assay [12], 0.0504; in [13], -0.843. Besides, the z-score is -0.222 in assay [14]; 0.444 in assay [15]; -1.77 in assay [16]; -0.293 (inactive) in assay [17]; -0.168 in assay [18]; -0.24 in assay [19]. The z-score in assay [20] is 0.21 (inactive). Further, the composite z-score in assay [2] was -0.169.

Values taken from PubChem BioAssay.
